MPTP block = inhibitors of mitochondrial permeability transition pore; inhibition, % at 10 µM; AID 602449; isolated mouse mitochondria, Ca2+ swelling absorbance, 30 min; 360,000 tested, 1.4% active;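 active = inhibition of 50% or more, scaled per plate between neutral and stimulator controls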;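 also: 0% = DMSO wells given calcium and 100% = 1 mM EGTA wells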
CRFR2-BP ag = CRF-BP/CRF-R2 complex agonism. HEK293 CRF-R2/CRF-BP, calcium dye fluorescence (FLIPR); percent of saturating CRF peptide response. activation, % at 13.2 µM. 350,000 tested, 0.46% active. AID 588473;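 active = activation of at least 50%, plus an integration ratio under a set limit after plate pattern correction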;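 also: plate controls were neutral control wells without compound for no effect and CRF at EC100 for full effect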
CRFBP-R2 block = CRF-BP/CRF-R2 complex antagonism; AID 588475; inhibition, % at 11.8 µM; HEK293 CRF-R2/CRF-BP, CRF-induced calcium fluorescence; 350,000 tested, 0.59% active;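 active = inhibition of the ligand-induced calcium signal above about 50% at the single tested concentration, limit read from the data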
ANO1 activ = mouse TMEM16A channel activation, primary screen. AID 623877. 340,000 tested, 0.3% active. HEK293 TMEM16A/YFP-H148Q/I152L, iodide quench fluorescence; active compounds read low. B-score at 10 µM. Q8BHY3;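 active = fluorescence-ratio B-score plate-corrected deviation score at least 3 library SD below zero, with starting fluorescence score within 5 deviations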;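 also: channel opened by trigger with iodide after compound preincubation; score built on the fluorescence ratio of max minus min over baseline; more negative score means more quench and so TMEM16A activation or potentiation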
GRIN3A LBD mod = modulates the human NR3A ligand-binding domain; NR3A LBD differential scanning fluorimetry, Tm shift; 0% = protein alone, 100% = glycine-bound protein; Tm shift relative to glycine control, % at 25 µM; 340,000 tested, 2.5% active; AID 1259313;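 active = melting temperature shift of at least 10% of the positive control shift, at one fixed dose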
TMEM16A inh = mouse TMEM16A channel inhibition, primary screen. HEK293 TMEM16A/YFP iodide influx fluorescence, ionomycin. normalized B-score (activity score, 25-100; higher = stronger inhibition) at 10 µM. 310,000 tested, 1.2% active;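 active = ratio plate-corrected score three or more library SD toward inhibition, starting fluorescence score within five deviations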;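 also: score derived from kinetic fluorescence span divided by baseline fluorescence per well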
* hit, by the source's call; i = inactive; x = no result given. Rows were chosen to be rich in hits. Some 5.1% of all compounds tested hit in one or more screens of this group.

SMILES	MPTP block	CRFR2-BP ag	CRFBP-R2 block	ANO1 activ	GRIN3A LBD mod	TMEM16A inh
Cc1cccc2c(CCNC(=O)c3ccc([N+](=O)[O-])cc3)c[nH]c12	0	-5	57*	i	18*	i
COCCNC(=O)C1CCCN(C(=O)c2nc(C)oc2C)CC1 (stereo not drawn)	0	x	x	x	x	x
Oc1cccc(Nc2nc(O)c(/C=C3\C=Nc4ccccc43)s2)c1	6	15	-26	i	21*	i
NC(=S)N/N=C\c1ccc(-c2cccc(Cl)c2Cl)o1	0	1	1	i	27*	i
O=C(NC(=S)Nc1ccccc1)C1CCCCC1	-1	-1	-17	i	0	i
CC(C)(C)c1cc(C(=O)NNC(=O)Nc2ccccc2)n(Cc2ccccc2)n1	17	0	2	i	-2	i
CCN1CC=C2C(C#N)=C(N)C(C#N)(C#N)C(CCc3ccccc3)C2C1 (stereo not drawn)	3	57*	-23	i	-2	i
CCCCn1c(N)c(N(C)C(=O)C2CCCC2)c(=O)[nH]c1=O	-1	0	-5	i	15*	x
Cc1c(C(=O)O)sc(S(=O)(=O)N2CCN(C(=O)CCc3ccccc3)CC2)c1C(=O)O	0	1	-2	i	-1	x
O=C(/C=C/c1ccc2c(c1)OCO2)c1ccc(O)cc1O	3	-3	5	i	32*	x
COc1ccc(C(=O)COC(=O)CNC(=O)c2ccc(OC)cc2)cc1	0	0	-1	i	11*	i
Cc1ccc(CN(C(=O)c2ccccc2[N+](=O)[O-])C2CCS(=O)(=O)C2)o1 (stereo not drawn)	0	2	58*	i	0	i
Cc1ccc(C(=O)OCC(=O)N2CCC(C)CC2)cc1S(=O)(=O)N1CCOCC1	-1	-2	14	x	x	x
C=CCNc1nc(C(=O)OCC)nc2ccccc12	-1	2	-5	i	-4	100*
COc1ccc(CCC(=O)NNC(=O)Nc2ccccc2Cl)cc1	-1	-2	0	i	0	i
COc1ccccc1NC(=O)c1sc2nc(Cc3ccccc3)cc(C(F)(F)F)c2c1N	2	58*	-66	i	2	i
N#Cc1c(-c2ccc(Cl)cc2)cc(-c2ccccc2)nc1SCC(=O)O	1	-3	38	i	-5	i
CC(C)(C)c1ccc(CSc2nnc(-c3ccccn3)n2Cc2ccco2)cc1	-1	2	7	i	20*	i
COc1ccc(Nc2nnc(SCC(=O)NC3CCCC3)s2)cc1	-1	-2	13	x	x	x
CCCc1cc(=O)[nH]c(SCC(=O)Nc2ccc(OC(F)F)cc2)n1	-1	-1	66*	i	1	i
O=C1C2=C(NC(=S)NC2c2ccc(Cl)cc2)NC(c2ccc(Cl)cc2)N1c1ccc(Cl)cc1 (stereo not drawn)	2	0	-79	i	22*	i
O=C(O)c1cc(S(=O)(=O)Nc2ccc(OCc3ccccc3)cc2)ccc1Br	-1	0	2	i	-3	i
Cc1ccc(-c2c(C#N)c(N)n(-c3ccc(C)cc3)c(=O)c2C#N)cc1	-1	-1	11	i	-1	i
COc1cccc(NC(=O)CSc2nnc(NC(=O)C3CCC3)s2)c1	1	0	0	i	12*	i
O=C(NCC1COCCO1)c1cc(COc2ccc(F)cc2F)on1 (stereo not drawn)	-3	-7	24	i	0	i
SMILES	MPTP block	CRFR2-BP ag	CRFBP-R2 block	ANO1 activ	GRIN3A LBD mod	TMEM16A inh
O=C(Nc1ccc(F)c(F)c1)C1CCN(S(=O)(=O)c2cccc3nonc23)CC1	3	0	-31	i	0	i
CCN(CC)c1ccc(C2C(C(=O)OC)=C(C)NC(C)=C2C(=O)OC)cc1	2	0	2	i	1	i
Cc1c(-n2c(O)c(C3=c4ccccc4=NC3=O)sc2=S)c(=O)n(-c2ccccc2)n1C	2	1	-3	i	-3	i
CC(=O)Nc1ccc(Nc2cc(C(C)C)nc3c(-c4ccccc4)c(C)nn23)cc1	2	-1	4	i	17*	i
CCOc1ccc(NC(=O)CSc2ccc3nnc(-c4cccnc4)n3n2)cc1	1	1	125*	i	2	i
COc1cc2c(cc1OC)-c1cc(Nc3ccc(F)cc3)nc(=O)n1CC2	0	-3	9	i	10*	i
Oc1ccc(Br)cc1-c1cc(-c2ccccc2)n[nH]1	0	1	-4	i	29*	i
Cc1ccc(/C=N/NS(=O)(=O)c2ccccc2)o1	12	1	-3	i	21*	i
CCOc1ccc2nc(N3C(=O)CNC3=S)sc2c1	4	0	20	i	17*	i
Cc1ccccc1OCc1nc2c3cnn(C)c3ncn2n1	3	2	13	i	4	i
CCOC(=O)c1c(C)nc(C)c(C(=O)OCC)c1-c1cccc([N+](=O)[O-])c1	-1	-2	8	x	x	x
O=C(O)c1ccc2c3c(cccc13)C(=O)N(c1ccccc1)C2=O	0	4	-5	i	-1	i
O=C(CNC(=O)N1CC(=O)Nc2ccccc21)Nc1nccs1	0	-1	-13	i	-2	i
O=C(CSc1nc2[nH]c(=O)cc(O)c2s1)Nc1ccc(Cl)c(C(F)(F)F)c1	0	1	-5	i	12*	x
CCOc1ccc(NC(=O)COc2ccc(C(=O)NCC3CCCO3)cc2OC)cc1 (stereo not drawn)	0	0	15	i	2	x
COc1ccc(C(=O)Nc2nc3c(s2)Cc2cc(OC)ccc2-3)cc1	1	0	0	i	11*	i
CSc1ccc(Cl)c(C(=O)NNC(=O)c2cccs2)c1	0	-2	-10	i	0	x
O=C(Nc1nc(-c2ccco2)c(-c2ccco2)s1)C1CC(=O)N(c2ccc3c(c2)OCCO3)C1 (stereo not drawn)	1	-3	-14	-6.2*	-5	i
O=C1CN(C(=S)NC(=O)c2ccccc2[N+](=O)[O-])CCN1	0	7	5	i	1	i
CCOc1ccc(NC(=O)/C(C#N)=C\c2ccc(N3CCCC3)c(C)c2)cc1	3	99*	-37	i	-100	x
N#C/C(=C\c1ccc(Cl)cc1)c1nc(-c2ccco2)cs1	1	-2	22	i	-5	i

Bioassay records (PubChem BioAssay)
